# Results from PubChem BioAssay.
# Calls of active or inactive are those of the source.
# Tests used:
# [1] = binders of probe aFSTL3 on microarray, primary screen, stem cell growth factor project, biochemical, small-molecule microarray, fluorescence 635/667 (AID 1064); settings: higher = more signal;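 also: measures binding of the biotinylated anti-FSTL3 antibody to printed compounds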
# [2] = binders from COS7 lysate, DM2A8 probe, primary screen, torsin A project, cell lysate, small-molecule microarray, fluorescence 635/667 (AID 1065); settings: higher = more signal, COS7 lysate expressing mutant human TOR1A
# [3] = binders of probe aFGF2 on microarray, primary screen, stem cell growth factor project, biochemical, small-molecule microarray, fluorescence 635/667 (AID 1067); settings: higher = more signal;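 also: measures binding of biotinylated aFGF2 protein to printed compounds on slides; z-score merges feature fluorescence and signal-to-noise across triplicate slides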
# [4] = binders of probe aFGF10 on microarray, primary screen, stem cell growth factor project, biochemical, small-molecule microarray, fluorescence 635/667 (AID 1071); settings: higher = more signal;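 also: score merges 667 nm spot intensity and signal to noise from triplicate slides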
# [5] = target: Neurogenic locus notch homolog protein 2 (Homo sapiens) (UniProt Q04721); assay: Notch2 binders on small-molecule microarrays, primary screen, biochemical, small-molecule microarray, 635 nm fluorescence, stem cell growth factors (AID 1073); settings: Notch2 binding, higher = more signal
# Sequence of Neurogenic locus notch homolog protein 2 (Homo sapiens) (Q04721 whole entry, looked up, canonical isoform): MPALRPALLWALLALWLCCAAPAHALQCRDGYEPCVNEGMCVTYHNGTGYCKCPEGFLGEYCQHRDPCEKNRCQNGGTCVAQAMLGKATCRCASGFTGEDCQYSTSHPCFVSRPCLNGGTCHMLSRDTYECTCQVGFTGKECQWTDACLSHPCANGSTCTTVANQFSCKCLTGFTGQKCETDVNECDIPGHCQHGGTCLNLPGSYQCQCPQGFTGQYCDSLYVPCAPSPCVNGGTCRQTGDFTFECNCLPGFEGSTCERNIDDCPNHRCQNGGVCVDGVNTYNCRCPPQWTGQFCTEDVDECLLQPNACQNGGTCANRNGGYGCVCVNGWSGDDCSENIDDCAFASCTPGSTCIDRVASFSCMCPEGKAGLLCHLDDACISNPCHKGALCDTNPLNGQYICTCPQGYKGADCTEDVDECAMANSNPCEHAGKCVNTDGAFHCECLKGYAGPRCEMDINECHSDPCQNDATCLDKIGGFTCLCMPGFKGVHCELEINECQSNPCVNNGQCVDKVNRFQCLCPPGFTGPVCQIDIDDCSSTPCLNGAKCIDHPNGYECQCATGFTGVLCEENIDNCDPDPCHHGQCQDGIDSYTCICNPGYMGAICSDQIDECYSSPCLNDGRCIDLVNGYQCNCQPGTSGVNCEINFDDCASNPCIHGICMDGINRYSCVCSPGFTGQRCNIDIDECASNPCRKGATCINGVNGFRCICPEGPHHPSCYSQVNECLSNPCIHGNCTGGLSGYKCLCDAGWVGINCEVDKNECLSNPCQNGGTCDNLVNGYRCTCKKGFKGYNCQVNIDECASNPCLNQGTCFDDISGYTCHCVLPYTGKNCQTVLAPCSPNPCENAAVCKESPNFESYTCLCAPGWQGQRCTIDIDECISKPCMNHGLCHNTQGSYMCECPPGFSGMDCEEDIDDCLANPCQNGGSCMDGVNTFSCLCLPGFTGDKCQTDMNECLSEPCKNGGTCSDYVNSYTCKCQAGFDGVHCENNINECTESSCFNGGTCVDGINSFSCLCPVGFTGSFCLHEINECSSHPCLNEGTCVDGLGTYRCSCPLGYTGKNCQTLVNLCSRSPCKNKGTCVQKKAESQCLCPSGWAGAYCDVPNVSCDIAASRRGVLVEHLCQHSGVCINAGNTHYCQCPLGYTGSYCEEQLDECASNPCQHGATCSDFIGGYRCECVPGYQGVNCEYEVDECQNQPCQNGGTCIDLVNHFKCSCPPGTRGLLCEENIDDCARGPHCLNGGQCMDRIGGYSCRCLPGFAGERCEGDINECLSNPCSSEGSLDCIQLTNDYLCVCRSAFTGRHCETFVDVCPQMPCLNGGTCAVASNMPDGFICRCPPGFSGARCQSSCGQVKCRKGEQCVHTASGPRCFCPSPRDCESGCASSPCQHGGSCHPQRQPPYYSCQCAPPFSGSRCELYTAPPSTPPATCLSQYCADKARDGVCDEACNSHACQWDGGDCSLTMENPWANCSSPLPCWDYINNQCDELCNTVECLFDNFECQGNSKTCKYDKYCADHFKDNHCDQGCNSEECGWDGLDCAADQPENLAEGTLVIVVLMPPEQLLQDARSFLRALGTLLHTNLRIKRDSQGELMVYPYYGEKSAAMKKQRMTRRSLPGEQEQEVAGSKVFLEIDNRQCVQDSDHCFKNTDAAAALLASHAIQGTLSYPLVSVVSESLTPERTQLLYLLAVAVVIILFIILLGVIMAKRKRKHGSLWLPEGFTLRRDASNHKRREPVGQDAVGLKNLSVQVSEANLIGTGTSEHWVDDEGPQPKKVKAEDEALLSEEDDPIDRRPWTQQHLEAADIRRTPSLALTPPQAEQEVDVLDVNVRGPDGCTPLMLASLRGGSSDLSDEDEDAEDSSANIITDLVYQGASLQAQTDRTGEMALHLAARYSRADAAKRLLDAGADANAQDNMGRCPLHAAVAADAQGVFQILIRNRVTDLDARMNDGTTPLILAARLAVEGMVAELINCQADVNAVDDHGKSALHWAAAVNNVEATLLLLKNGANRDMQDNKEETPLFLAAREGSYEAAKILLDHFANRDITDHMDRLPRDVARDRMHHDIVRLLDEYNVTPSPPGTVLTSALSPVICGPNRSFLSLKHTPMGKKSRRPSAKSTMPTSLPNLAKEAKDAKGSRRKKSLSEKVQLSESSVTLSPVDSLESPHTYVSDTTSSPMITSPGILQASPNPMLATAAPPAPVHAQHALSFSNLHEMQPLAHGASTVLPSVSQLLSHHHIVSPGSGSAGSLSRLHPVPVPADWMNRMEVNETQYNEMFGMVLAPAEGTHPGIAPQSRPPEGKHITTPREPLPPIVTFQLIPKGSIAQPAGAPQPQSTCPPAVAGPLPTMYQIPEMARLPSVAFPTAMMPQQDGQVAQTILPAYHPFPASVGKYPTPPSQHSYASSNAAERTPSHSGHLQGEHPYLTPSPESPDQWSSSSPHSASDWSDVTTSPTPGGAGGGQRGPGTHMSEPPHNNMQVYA
# [6] = target: Pro-neuregulin-1, membrane-bound isoform (Homo sapiens) (UniProt Q02297); assay: NRG1 binders on small-molecule microarrays, primary screen, psychiatric disease protein project, biochemical, small-molecule microarray, fluorescence 635/667 (AID 1075); settings: NRG1 binding, 635 nm fluorescence, higher = more signal;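 also: score combines 667 nm spot fluorescence with signal to noise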
# Sequence of Pro-neuregulin-1, membrane-bound isoform (Homo sapiens) (Q02297 whole entry, looked up, the tested form may be a part, canonical isoform): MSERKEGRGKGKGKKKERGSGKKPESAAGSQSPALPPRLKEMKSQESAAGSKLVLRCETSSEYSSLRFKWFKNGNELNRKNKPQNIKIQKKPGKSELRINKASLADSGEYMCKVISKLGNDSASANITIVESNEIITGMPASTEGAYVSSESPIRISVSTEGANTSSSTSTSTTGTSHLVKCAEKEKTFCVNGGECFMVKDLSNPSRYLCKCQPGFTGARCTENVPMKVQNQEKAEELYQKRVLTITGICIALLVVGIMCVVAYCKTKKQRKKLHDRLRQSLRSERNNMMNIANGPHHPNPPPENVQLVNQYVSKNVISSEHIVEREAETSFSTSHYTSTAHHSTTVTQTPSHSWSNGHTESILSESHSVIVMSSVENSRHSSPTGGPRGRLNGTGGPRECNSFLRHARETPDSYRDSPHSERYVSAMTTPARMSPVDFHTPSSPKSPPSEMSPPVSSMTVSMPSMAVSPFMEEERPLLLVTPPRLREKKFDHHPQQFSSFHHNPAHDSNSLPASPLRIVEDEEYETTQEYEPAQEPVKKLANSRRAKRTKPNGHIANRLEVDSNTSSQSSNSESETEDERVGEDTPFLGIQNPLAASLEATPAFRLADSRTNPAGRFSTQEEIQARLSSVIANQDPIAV
# [7] = tested on: Neuregulin-1 EGF-like domain; assay: binders of neuregulin-1 EGF-like domain, primary screen, biochemical, small-molecule microarray, 635 nm fluorescence (AID 1081); settings: small-molecule microarray binding, higher = more signal;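 also: binding of the protein to compounds printed on small-molecule microarray slides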
# [8] = FRG1 promoter luciferase signal modulators, primary screen, FRG1 inhibition for FSHD, cell-based, C2C12 myotubes, firefly/Renilla luciferase, luminescence (AID 1084); settings: higher = more signal, called active from +8 up or from −8 down
# [9] = binders of probe aFST on microarray, primary screen, stem cell growth factor project, biochemical, small-molecule microarray, fluorescence 635/667 (AID 1086); settings: higher = more signal;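 also: score merges 667 nm fluorescence with signal-to-noise of each printed compound spot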
# [10] = binders of probe aHhip on microarray, primary screen, stem cell growth factor project, biochemical, small-molecule microarray, fluorescence 635/667 (AID 1087); settings: higher = more signal;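 also: score merges spot fluorescence at 667nm with spot signal to noise ratio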
# [11] = tested on: PRMT1 (protein arginine N-methyltransferase 1); assay: PRMT1 binders on small-molecule microarrays, primary screen, biochemical, small-molecule microarray, 635 nm fluorescence (AID 1088); settings: small-molecule microarray binding, higher = more signal;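 also: binding of Prmt1 protein to compounds spotted on small-molecule microarray slides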
# [12] = yeast growth modulation, basal conditions, primary screen, YJM789 clinical isolate, OD600, 24 h (AID 1089);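 also: growth of clinical yeast isolate S. cerevisiae YJM 789 seeded 1000 cells per well; test concentration not given here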; settings: S. cerevisiae YJM789 growth, higher = more signal, called active from +8 up or from −8 down
# [13] = fission yeast growth modulation, primary screen, strain 972, OD600, 24 h, no modulator (AID 1090);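 also: basal condition with compound alone and no growth modifier present; test concentration not given here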; settings: S. pombe 972 growth, higher = more signal, called active from +8 up or from −8 down
# [14] = S. cerevisiae growth modulation with rapamycin, primary screen, strain BY4716, OD600, 96 h (AID 1091); settings: higher = more signal, called active from +8 up or from −8 down; also: test concentration not given here
# [15] = target: Torsin-1A-interacting protein 2 (Homo sapiens) (UniProt Q8NFQ8); assay: LULL1 binders on small-molecule microarray, primary screen, cell lysate, human LULL1 lysate, 635/667 nm fluorescence (AID 1092); settings: hLULL1 lysate binding, 635 nm fluorescence, higher = more signal;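 also: probe is lysate of COS7 cells overexpressing human LULL1; score merges per-feature 667 nm fluorescence with signal-to-noise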
# Sequence of Torsin-1A-interacting protein 2 (Homo sapiens) (Q8NFQ8 whole entry, looked up): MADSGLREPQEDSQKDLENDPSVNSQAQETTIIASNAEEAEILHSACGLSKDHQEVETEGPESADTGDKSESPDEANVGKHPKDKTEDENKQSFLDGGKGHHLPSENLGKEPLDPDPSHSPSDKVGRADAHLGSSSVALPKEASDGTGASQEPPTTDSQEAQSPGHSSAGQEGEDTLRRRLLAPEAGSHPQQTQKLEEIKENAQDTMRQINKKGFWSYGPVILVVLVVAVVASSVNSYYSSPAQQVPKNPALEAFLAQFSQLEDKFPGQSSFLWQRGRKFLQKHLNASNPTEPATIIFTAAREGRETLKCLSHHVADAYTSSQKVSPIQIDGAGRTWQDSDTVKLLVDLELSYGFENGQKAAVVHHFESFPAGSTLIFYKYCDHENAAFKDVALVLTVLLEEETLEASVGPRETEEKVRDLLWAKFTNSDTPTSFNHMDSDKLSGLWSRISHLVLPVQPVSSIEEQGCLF
# [16] = E. coli growth modulation, two-sided OD650, primary screen, E. coli filamentation project, strain DRC41, 24 h (AID 1093); settings: OD650, 24 h, higher = more signal, called active from +8 up or from −8 down;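 also: MC1000 strain lacking acrAB efflux and sulA so SOS filamentation is blocked; test concentration not given here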
# [17] = small-molecule microarray binders of probe aLefty2, primary screen, biochemical, biotinylated probe, 635/667 nm fluorescence (AID 1094); settings: higher = more signal;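 also: score merges spot fluorescence near 667 nm with spot signal-to-noise ratio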
# [18] = tested on: Noggin (protein binding on small-molecule microarray); assay: Noggin binders on small-molecule microarray, primary screen, biochemical, 635/667 nm fluorescence (AID 1095); settings: 635 nm fluorescence, higher = more signal;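 also: score merges 667 nm feature fluorescence with signal to noise over triplicate slides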
# [19] = target: Neurogenic locus notch homolog protein 3 (Homo sapiens) (UniProt Q9UM47); assay: NOTCH3 binders on small-molecule microarray, primary screen, biochemical, 635/667 nm fluorescence (AID 1096); settings: NOTCH3 binding, 635 nm fluorescence, higher = more signal
# [20] = small-molecule microarray binders of probe aEGFR, primary screen, biochemical, biotinylated probe, 635/667 nm fluorescence (AID 1097); settings: higher = more signal;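 also: probe is a biotinylated anti-EGFR antibody binding compounds printed on slides; score combines fluorescence near 667 nm and signal to noise of each spot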
SMILES,composite z-score [1],composite z-score [2],composite z-score [3],composite z-score [4],composite z-score [5],composite z-score [6],composite z-score [7],z-score [8],composite z-score [9],composite z-score [10],composite z-score [11],z-score [12],z-score [13],z-score [14],composite z-score [15],z-score [16],composite z-score [17],composite z-score [18],composite z-score [19],composite z-score [20]
O=C1C[C@@](C(=O)NC2CC2)(c2ccc([N+](=O)[O-])cc2)[C@@H](c2ccc(CO)cc2)N1C1CCCCC1,-0.281,0.286,0.0626,0.907,0.804,1.81,1.3,-0.534 (inactive),0.832,0.164,1.52,-1.19 (inactive),-2.19 (inactive),-2.54 (inactive),3.12,0.778 (inactive),-0.0139,1.74,1.07,-0.0828
O=C1C2C=CC(C(O)c3c(F)cccc3Cl)N(Nc3ccc([N+](=O)[O-])cc3)C2C(=O)N1c1ccccc1 (stereo not given),0.0505,0.572,0.147,0.89,1.61,1.12,1.01,-1.18 (inactive),1.37,-0.0618,1.55,-1.01 (inactive),1.35 (inactive),4.59 (inactive),3.54,0.636 (inactive),0.13,0.432,1.09,-0.0021
COc1ccc([Si](C)(C)[C@H]2[C@H](CC(=O)N3Cc4ccccc4C[C@H]3CO)O[C@@]3(C(=O)N(c4ccccc4)c4ccccc43)[C@@H]2C)cc1,0.0545,1.37,0.0568,0.748,0.584,1.16,1.16,-2.31 (inactive),0.381,0.21,1.53,-2.39 (inactive),-1.61 (inactive),-0.776 (inactive),1.47,1.65 (inactive),-0.0088,1.85,1.09,0.0059
O=C(NC1CC1)[C@@H]1c2ccccc2C(=O)N(Cc2cc(C(F)(F)F)cc(C(F)(F)F)c2)[C@H]1c1ccc(CO)cc1,-0.758,0.332,-0.223,0.0757,-0.134,1.4,1.36,0.102 (inactive),-0.131,-0.863,1.43,-0.523 (inactive),-1.38 (inactive),-0.108 (inactive),2.92,-0.275 (inactive),-0.508,0.76,0.491,-0.399
COC(=O)[C@@]1(Cc2ccc(OC)cc2)[C@H]2c3cc(C(=O)N4CCCC4)n(Cc4c(CO)[nH]cc(C)c4=O)c3C[C@H]2CN1C(=O)c1ccccc1,0.0744,0.31,-0.06,0.505,1.57,1.11,0.802,-1.02 (inactive),0.829,0.0302,0.413,-1.56 (inactive),0.801 (inactive),0.147 (inactive),3.35,-0.391 (inactive),0.601,-0.243,0.381,-0.0728
CC(C)=CCCC=C(C)C(O)C1C=CC2C(=O)N(c3ccccc3)C(=O)C2N1Nc1ccc(C#N)cc1 (stereo not given),0.314,0.146,0.126,0.178,1.51,1.93,1.23,-1.36 (inactive),0.257,-0.382,1.38,-1.67 (inactive),0.0768 (inactive),2.31 (inactive),3.3,-1.24 (inactive),-0.152,0.0542,1.01,-0.0828
COC(=O)C1(Cc2ccccc2)C=C2C(=C(C)C(=O)C2C)CN1 (stereo not given),0.601,0.158,-0.0032,0.137,1.01,0.643,0.635,0.0369 (inactive),0.66,-0.199,-0.467,-1.06 (inactive),0.163 (inactive),-0.0472 (inactive),2.04,-0.366 (inactive),0.732,-0.233,-0.016,-0.0146
COc1ccc(C(O)C2C=CC3C(=O)N(c4ccccc4)C(=O)C3N2Nc2ccc([N+](=O)[O-])cc2)c2ccccc12 (stereo not given),0.138,0.263,0.0688,0.852,1.6,1.75,1.27,0.337 (inactive),0.812,0.251,1.53,-0.861 (inactive),1.68 (inactive),2.3 (inactive),3.38,-0.824 (inactive),0.0798,-0.268,1.07,-0.0076
CN1C(=O)C2C=CC(C(O)c3ccc(-c4ccccc4)s3)N(NC(=O)OC(C)(C)C)C2C1=O (stereo not given),0.905,0.286,-0.229,0.419,1.58,1.88,1.21,0.392 (inactive),0.913,-0.0618,0.938,-0.673 (inactive),1.47 (inactive),0.0406 (inactive),2.92,-0.328 (inactive),0.367,-0.0619,0.687,-0.033
C=C(C)[C@@H]1CC=C(C(O)C2C=CC3C(=O)N(c4ccccc4)C(=O)C3N2Nc2ccc([N+](=O)[O-])cc2)CC1 (stereo not given in full),-0.308,0.356,-0.0784,1.05,1.61,1.07,1.24,-0.0111 (inactive),1.57,0.167,1.55,-0.0158 (inactive),0.348 (inactive),3.6 (inactive),3.57,-1.96 (inactive),-0.0357,0.939,1.05,-0.0435
